Assay results from PubChem BioAssay AID1159580 (chemical genetic matrix, 2015).
Out of some 5,500 compounds screened, about 2,000 (36%) were called active. Roughly 18% stayed inconclusive and do not appear here. No stated cut-off is given here; in the data, active means normalized growth mostly below about 0.91 (no sharp cut-off); inconclusive means no clear call, values can overlap the other calls; inactive means mostly above about 0.92. The list shows a part of the results.

Assay: chemical genetic growth profiling, strain panel (AID 1159580);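 further: tested at 20 µM; growth read once vehicle control cultures reached saturation at 30 °C; 1 = growth at the plate median or of vehicle wells; lower values mean less growth of the strain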
Settings: growth OD

Measured: normalized growth

CC(C)CC1C(=O)N2CCC[C@H]2C2(O)O[C@](NC(=O)C3C=C4c5cccc6[nH]c(Br)c(c56)C[C@H]4N(C)C3)(C(C)C)C(=O)N12 (stereo partly specified)
inactive: S. cerevisiae deletion strains, locus YKL009W, strain mrt4, hits give low values 0.983 | S. cerevisiae deletion strains, locus YKL068W, hits give low values 0.97 | S. cerevisiae deletion strains, locus YKL085W, strain MDH1 (second series), hits give low values 0.963 | S. cerevisiae deletion strains, locus YKL085W, strain MDH1, hits give low values 0.963 | S. cerevisiae deletion strains, locus YKL160W, strain elf1, hits give low values 0.993 | S. cerevisiae deletion strains, locus YKL190W, strain CNB1, hits give low values 0.979 | S. cerevisiae deletion strains, locus YKR001C, strain vps1, hits give low values 0.989 | S. cerevisiae deletion strains, locus YKR026C, strain gcn3, hits give low values 0.998 | S. cerevisiae deletion strains, locus YKR091W, strain srl3, hits give low values 0.979 | S. cerevisiae deletion strains, locus YLL001W, strain dnm1, hits give low values 0.988 | S. cerevisiae deletion strains, locus YLL026W, hits give low values 0.977 | S. cerevisiae deletion strains, locus YLL041C, strain sdh2, hits give low values 0.982 | S. cerevisiae deletion strains, locus YLR027C, strain aat2, hits give low values 0.977 | S. cerevisiae deletion strains, locus YLR039C, strain RIC1, hits give low values 0.905 | S. cerevisiae deletion strains, locus YLR058C, strain SHM2, hits give low values 0.988 | S. cerevisiae deletion strains, locus YLR102C, strain apc9, hits give low values 0.973 | S. cerevisiae deletion strains, locus YLR113W, strain HOG1, hits give low values 0.945 | S. cerevisiae deletion strains, locus YLR221C, strain rsa3, hits give low values 0.983 | S. cerevisiae deletion strains, locus YLR258W, strain gsy2, hits give low values 0.997 | S. cerevisiae deletion strains, locus YLR262C, strain YPT6 (second series), hits give low values 0.944 | S. cerevisiae deletion strains, locus YLR262C, strain YPT6, hits give low values 0.951 | S. cerevisiae deletion strains, locus YLR268W, strain sec22, hits give low values 0.98 | S. cerevisiae deletion strains, locus YLR320W, strain mms22, hits give low values 0.982 | S. cerevisiae deletion strains, locus YLR330W, strain CHS5, hits give low values 0.975 | S. cerevisiae deletion strains, locus YLR342W, strain FKS1 (second series), hits give low values 0.995 | S. cerevisiae deletion strains, locus YLR342W, strain FKS1, hits give low values 0.983 | S. cerevisiae deletion strains, locus YLR357W, strain rsc2, hits give low values 0.933 | S. cerevisiae deletion strains, locus YLR370C, strain arc18, hits give low values 0.966 | S. cerevisiae deletion strains, locus YLR371W, strain rom2, hits give low values 0.977 | S. cerevisiae deletion strains, locus YLR384C, strain iki3, hits give low values 0.987 | S. cerevisiae deletion strains, locus YLR418C, strain cdc73, hits give low values 0.978 | S. cerevisiae deletion strains, locus YML016C, strain PPZ1, hits give low values 0.983 | S. cerevisiae deletion strains, locus YML032C, strain rad52, hits give low values 0.982 | S. cerevisiae deletion strains, locus YML120C, strain ndi1, hits give low values 0.992 | S. cerevisiae deletion strains, locus YML124C, strain tub3, hits give low values 0.973 | S. cerevisiae deletion strains, locus YMR058W, strain fet3, hits give low values 0.973 | S. cerevisiae deletion strains, locus YMR078C, strain ctf18, hits give low values 0.98 | S. cerevisiae deletion strains, locus YMR125W, strain sto1, hits give low values 0.99 | S. cerevisiae deletion strains, locus YMR129W, hits give low values 0.977 | S. cerevisiae deletion strains, locus YMR205C, strain PFK2, hits give low values 0.97 | S. cerevisiae deletion strains, locus YMR223W, strain ubp8, hits give low values 0.986 | S. cerevisiae deletion strains, locus YMR231W, strain pep5, hits give low values 0.99 | S. cerevisiae deletion strains, locus YMR263W, strain SAP30, hits give low values 0.981 | S. cerevisiae deletion strains, locus YMR307W, strain GAS1, hits give low values 1.07 | S. cerevisiae deletion strains, locus YNL067W, strain RPL9B, hits give low values 0.988 | S. cerevisiae deletion strains, locus YNL071W, strain lat1, hits give low values 0.993 | S. cerevisiae deletion strains, locus YNL128W, strain TEP1, hits give low values 0.97 | S. cerevisiae deletion strains, locus YNL153C, strain GIM3, hits give low values 0.986 | S. cerevisiae deletion strains, locus YNL183C, strain NPR1, hits give low values 0.938 | S. cerevisiae deletion strains, locus YNL209W, strain ssb2, hits give low values 0.989 | S. cerevisiae deletion strains, locus YNL233W, strain BNI4, hits give low values 0.986 | S. cerevisiae deletion strains, locus YNL248C, strain rpa49, hits give low values 0.993 | S. cerevisiae deletion strains, locus YNL250W, strain rad50, hits give low values 0.952 | S. cerevisiae deletion strains, locus YNL271C, strain bni1, hits give low values 0.976 | S. cerevisiae deletion strains, locus YNL298W, strain CLA4, hits give low values 0.986 | S. cerevisiae deletion strains, locus YNL307C, strain MCK1, hits give low values 0.981 | S. cerevisiae deletion strains, locus YNL322C, strain KRE1 (second series), hits give low values 0.992 | S. cerevisiae deletion strains, locus YNL322C, strain KRE1, hits give low values 0.978 | S. cerevisiae deletion strains, locus YNR049C, strain mso1, hits give low values 0.971 | S. cerevisiae deletion strains, locus YNR052C, strain pop2, hits give low values 1 | S. cerevisiae deletion strains, locus YOL006C, strain TOP1, hits give low values 1.02 | S. cerevisiae deletion strains, locus YOL012C, strain htz1 0.94 | S. cerevisiae deletion strains, locus YOL147C, strain pex11, hits give low values 0.969 | S. cerevisiae deletion strains, locus YOR001W, strain rrp6, hits give low values 0.997 | S. cerevisiae deletion strains, locus YOR061W, strain CKA2, hits give low values 0.98 | S. cerevisiae deletion strains, locus YOR069W, strain VPS5, hits give low values 0.983 | S. cerevisiae deletion strains, locus YOR070C, strain gyp1, hits give low values 0.985 | S. cerevisiae deletion strains, locus YOR080W, strain dia2, hits give low values 0.974 | S. cerevisiae deletion strains, locus YOR083W, strain WHI5, hits give low values 0.995 | S. cerevisiae deletion strains, locus YOR106W, strain vam3, hits give low values 1.07 | S. cerevisiae deletion strains, locus YOR136W, strain idh2, hits give low values 0.987 | S. cerevisiae deletion strains, locus YOR144C, strain elg1, hits give low values 0.979 | S. cerevisiae deletion strains, locus YOR184W, strain ser1, hits give low values 0.995 | S. cerevisiae deletion strains, locus YOR231W, strain MKK1, hits give low values 0.981 | S. cerevisiae deletion strains, locus YOR265W, strain rbl2, hits give low values 0.971 | S. cerevisiae deletion strains, locus YOR270C, strain vph1, hits give low values 1.07 | S. cerevisiae deletion strains, locus YOR290C, strain snf2, hits give low values 0.977 | S. cerevisiae deletion strains, locus YOR316C, strain cot1, hits give low values 0.976 | S. cerevisiae deletion strains, locus YPL051W, strain arl3, hits give low values 0.985 | S. cerevisiae deletion strains, locus YPL055C, strain LGE1, hits give low values 1 | S. cerevisiae deletion strains, locus YPL078C, strain atp4, hits give low values 0.984 | S. cerevisiae deletion strains, locus YPL106C, strain sse1, hits give low values 0.941 | S. cerevisiae deletion strains, locus YPL240C, strain hsp82, hits give low values 0.99 | S. cerevisiae deletion strains, locus YPL241C, strain CIN2, hits give low values 0.988 | S. cerevisiae deletion strains, locus YPL256C, strain CLN2, hits give low values 0.99 | S. cerevisiae deletion strains, locus YPR119W, strain clb2, hits give low values 0.988 | S. cerevisiae deletion strains, locus YPR141C, strain kar3, hits give low values 0.938 | S. cerevisiae deletion strains, locus YPR163C, strain tif3, hits give low values 0.975 | S. cerevisiae deletion strains, locus YPR167C, strain met16, hits give low values 0.97 | S. cerevisiae deletion strains, strain wtn01, hits give low values 0.975 | S. cerevisiae strains, strain wild type, hits give low values 0.983
